The source of these data is PubChem BioAssay (EPA / NIEHS).

Active and inactive are the calls of the source. How the source made its calls: active means hit-call score of the fitted dose curve at least 0.9, where 1 is the maximum; inactive means score below 0.9.

Read-out in assay [1]: Interleukin 2 (IL2), IL2 (gene 3558)
The assay can be described thus: BSK_BT_xIL2: BioMAP Diversity Plus: BT Assay for Interleukin 2 (IL2) Biomarker Activity (AID 2284245). The settings on record: primary human B cells with PBMC. An outline of the steps: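 Co-cultures of primary human B cells and PBMC are treated with chemical and sampled at 24 h. IL-2 secretion is quantified by Luminex xMAP, with DMSO-treated wells as baseline.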

Read-out in assay [2]: Basic fibroblast growth factor (bFGF), FGF2 (gene 2247)
Nature of the assay: BSK_MyoF_bFGF: BioMAP Diversity Plus: MyoF Assay for Basic fibroblast growth factor (bFGF) Biomarker Activity (AID 2284246). The settings on record: primary human lung fibroblasts. An outline of the steps:
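Fibroblasts from human lung, 24 h dosing. bFGF by ELISA; gain of signal over DMSO.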

Read-out in assay [3]: Collagen IV, COL4A1 (gene 1282)
Nature of the assay: BSK_MyoF_CollagenIV: BioMAP Diversity Plus: MyoF Assay for Collagen IV Biomarker Activity (AID 2284247). The settings on record: primary human lung fibroblasts. An outline of the steps:
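Lung fibroblasts (human primary) treated with chemicals were assayed after 24 h for Collagen IV using an ELISA, with DMSO serving as negative control and baseline for a positive-direction fit.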

Read-out in assay [4]: Plasminogen activator inhibitor-1 (PAI1), SERPINE1 (gene 5054)
Nature of the assay: BSK_MyoF_PAI1: BioMAP Diversity Plus: MyoF Assay for Plasminogen activator inhibitor-1 (PAI1) Biomarker Activity (AID 2284256).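 On outcome: PAI-1 protein level measured by ELISA in fibroblast cultures; PAI-1 read 24 h after compound addition.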 The settings on record: primary human lung fibroblasts. The method, boiled down: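 MyoF lung fibroblasts, human primary; compound 24 h; PAI-1 ELISA; positive-direction fit vs DMSO baseline; parallel SRB total-protein staining for cytotoxicity.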

Read-out in assay [5]: Interleukin-8 (IL8), CXCL8 (gene 3576)
The assay can be described thus: BSK_MyoF_IL8: BioMAP Diversity Plus: MyoF Assay for Interleukin-8 (IL8) Biomarker Activity (AID 2284261). The settings on record: primary human lung fibroblasts. The method, boiled down:
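Lung fibroblasts (human primary) → chemical exposure → 24 h → IL-8 measured by ELISA. Signal increase scored versus DMSO control.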

Read-out in a further assay: Decorin, DCN (gene 1634)
Nature of the assay: BSK_MyoF_Decorin: BioMAP Diversity Plus: MyoF Assay for Decorin Biomarker Activity (AID 2284265). The settings on record: primary human lung fibroblasts. The method, boiled down:
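ELISA readout of decorin, 24 h post-dosing; primary human lung fibroblast (MyoF) culture; gain-of-signal fit vs DMSO baseline.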

Assay [6] is described as follows: BSK_MyoF_SRB: Viability Assessment in the BioMAP Diversity Plus: MyoF Assay (AID 2284267).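 Further: total protein by SRB absorbance in parallel cultures as cytotoxicity measure; cells assessed 24 h after compound addition.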 The settings on record: primary human lung fibroblasts. An outline of the steps: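 In this viability endpoint, fibroblasts from human lung are treated for 24 h, TCA-fixed, SRB-stained (0.1%) and read at 560 nm. Gain of signal relative to DMSO defines activity.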
Read-out in assay [7]: Matrix Metallopeptidase 1 (MMP1), MMP1 (gene 4312)
The assay can be described thus: BSK_MyoF_MMP1: BioMAP Diversity Plus: MyoF Assay for Matrix Metallopeptidase 1 (MMP1) Biomarker Activity (AID 2284268). The settings on record: primary human lung fibroblasts. The method, boiled down:
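Cells: human lung fibroblasts. Exposure: 24 h chemical dosing. Detection: ELISA for MMP1. Analysis: upward fitting against DMSO negative control.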

Read-out in assay [8]: TIMP metallopeptidase inhibitor 1 (TIMP1), TIMP1 (gene 7076)
Nature of the assay: BSK_MyoF_TIMP1: BioMAP Diversity Plus: MyoF Assay for TIMP metallopeptidase inhibitor 1 (TIMP1) Biomarker Activity (AID 2284269). The settings on record: primary human lung fibroblasts. An outline of the steps:
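Fibroblasts from human lung are dosed with chemical, cultured 24 h, and assayed for TIMP-1 by ELISA. Increases over the DMSO baseline are scored, with SRB total-protein staining run in parallel for cytotoxicity.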

Read-out in assay [9]: Collagen I, COL1A1 (gene 1277)
Nature of the assay: BSK_hDFCGF_CollagenI: BioMAP Diversity Plus: hDFCGF Assay for Collagen I Biomarker Activity (AID 2284250). The settings on record: primary human foreskin fibroblasts. The method, boiled down: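 Readout: Collagen I by ELISA after 24 h compound treatment of primary human foreskin fibroblasts. Endpoint analysed for increases relative to DMSO; total protein by SRB in parallel wells flagged cytotoxicity.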

Read-out in assay [10]: Interferon-inducible T-cell alpha chemoattractant (ITAC), CXCL11 (gene 6373)
Nature of the assay: BSK_hDFCGF_ITAC: BioMAP Diversity Plus: hDFCGF Assay for Interferon-inducible T-cell alpha chemoattractant (ITAC) Biomarker Activity (AID 2284251). The settings on record: primary human foreskin fibroblasts. The method, boiled down:
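Measured by ELISA, the chemokine level serves as the endpoint in human skin fibroblast primary cultures 24 h after compound addition. Increases relative to DMSO-treated wells define activity.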

Read-out in assay [11]: Plasminogen activator inhibitor-1 (PAI1), SERPINE1 (gene 5054)
Nature of the assay: BSK_KF3CT_PAI1: BioMAP Diversity Plus: KF3CT Assay for Plasminogen activator inhibitor-1 (PAI1) Biomarker Activity (AID 2284252). The settings on record: primary human keratinocytes with fibroblasts. An outline of the steps: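 In this co-culture of primary human keratinocytes and foreskin fibroblasts, PAI-1 was measured by ELISA at 24 h and fitted upward from DMSO.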

Read-out in assay [12]: Interleukin-8 (IL8), CXCL8 (gene 3576)
Nature of the assay: BSK_KF3CT_IL8: BioMAP Diversity Plus: KF3CT Assay for Interleukin-8 (IL8) Biomarker Activity (AID 2284254). The settings on record: primary human keratinocytes with fibroblasts. An outline of the steps: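 IL-8 read-out: ELISA, 24 h post-dose, human skin primary co-culture (keratinocytes + foreskin fibroblasts). DMSO = baseline; positive-direction fit.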

Read-out in assay [13]: Intercellular Adhesion Molecule 1 (ICAM1), ICAM1 (gene 3383)
The assay can be described thus: BSK_BE3C_ICAM1: BioMAP Diversity Plus: BE3C Assay for Intercellular Adhesion Molecule 1 (ICAM1) Biomarker Activity (AID 2284278).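 Further: cell-surface ICAM-1 protein level quantified by ELISA.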 The settings on record: primary human bronchial epithelial cells. An outline of the steps:
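hu bronchial epithelial primary cells, 24 h cpd exposure, ICAM-1 ELISA; gain-of-signal fit vs DMSO baseline.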

Read-out in assay [14]: Interferon-inducible T-cell alpha chemoattractant (ITAC), CXCL11 (gene 6373)
Nature of the assay: BSK_BE3C_ITAC: BioMAP Diversity Plus: BE3C Assay for Interferon-inducible T-cell alpha chemoattractant (ITAC) Biomarker Activity (AID 2284279). The settings on record: primary human bronchial epithelial cells. An outline of the steps: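 BE3C cells (human primary bronchial epithelium), 24 h compound exposure, I-TAC by ELISA, DMSO = negative control/baseline, positive fitting direction.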

Read-out in assay [15]: Interleukin-8 (IL8), CXCL8 (gene 3576)
The assay can be described thus: BSK_BE3C_IL8: BioMAP Diversity Plus: BE3C Assay for Interleukin-8 (IL8) Biomarker Activity (AID 2284280). The settings on record: primary human bronchial epithelial cells. An outline of the steps: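 Dose human bronchial epithelial cells with chemical; incubate 24 h; quantify IL-8 by ELISA; fit response upward versus DMSO controls.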

Read-out in assay [16]: Epidermal growth factor receptor (EGFR), EGFR (gene 1956)
The assay can be described thus: BSK_BE3C_EGFR: BioMAP Diversity Plus: BE3C Assay for Epidermal growth factor receptor (EGFR) Biomarker Activity (AID 2284281). The settings on record: primary human bronchial epithelial cells. An outline of the steps:
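ELISA read-out of EGFR levels on human bronchial epithelial primary cells collected 24 h post-dosing. DMSO served as negative control and baseline for gain-of-signal fitting.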

Read-out in another assay: KRT18 (gene 3875)
The assay can be described thus: BSK_BE3C_Keratin818: BioMAP Diversity Plus: BE3C Assay for Keratin 818 Biomarker Activity (AID 2284282). The settings on record: primary human bronchial epithelial cells. The method, boiled down:
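In this multiplexed primary-cell system, bronchial epithelial cells were dosed and harvested at 24 h. Keratin 8/18 was determined by ELISA and analysed for increases over DMSO controls.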

Read-out in assay [17]: Matrix Metallopeptidase 9 (MMP9), MMP9 (gene 4318)
The assay can be described thus: BSK_BE3C_MMP9: BioMAP Diversity Plus: BE3C Assay for Matrix Metallopeptidase 9 (MMP9) Biomarker Activity (AID 2284283). The settings on record: primary human bronchial epithelial cells. An outline of the steps:
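ELISA read-out of MMP-9 after 24 h compound exposure of human lung bronchial epithelial primary cells (BE3C). Fit in gain direction vs DMSO negative control; total protein by SRB in parallel cultures flagged overt cytotoxicity.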

Read-out in assay [18]: Plasminogen activator inhibitor-1 (PAI1), SERPINE1 (gene 5054)
Nature of the assay: BSK_CASM3C_PAI1: BioMAP Diversity Plus: CASM3C Assay for Plasminogen activator inhibitor-1 (PAI1) Biomarker Activity (AID 2284284).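 Further: PAI-1 protein level measured by ELISA 24 h after dosing.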 The settings on record: primary human coronary artery smooth muscle cells.

With `c1ccc2c(c1)ccc1ncccc12`, the outcome in assay [1] is “inactive”; in assay [2], “inactive”; in assay [3] it was “inactive”; in [4], “inactive”; in assay [5] it was “inactive”; with Decorin, DCN (gene 1634), “inactive”. The outcome in assay [6], in assay [7] and in assay [8] was inactive.

As for `CN1C(=O)N(C)C(O)C1O` (stereo not drawn), the outcome in assay [9], in assay [10], in [11], in [12], in assay [13] and in assay [14] was inactive. Moreover, the result (in assay [15]; in assay [16]; in the assay with KRT18 (gene 3875); in [17]; in assay [18]) was inactive.

Broadly, the AC50 is the midpoint of the concentration-response curve, whichever way the signal moves. Turning to `C=CCOc1c(Br)cc(Br)cc1Br`, the outcome in assay [1] was “inactive”; in [5] it was “inactive”; in the assay with Decorin, DCN (gene 1634) it was “inactive”; in [7], “inactive”. Further, the concentration at half-maximal activity (AC50) in assay [2] was 34 µM (active); in [3], 5.88 µM (active); in assay [4], 26.6 µM (active); in assay [6], 27.7 µM (active); in assay [8], 31.2 µM (active).

For the compound `CC(C)(c1cc(Br)c(OCCO)c(Br)c1)c1cc(Br)c(OCCO)c(Br)c1`, the AC50 in [1] is 18.7 µM (active); in assay [2], 9.52 µM (active); in assay [3] it was 9.43 µM (active); in assay [4] it was 9.61 µM (active); in [5], 10.6 µM (active); with Decorin, DCN (gene 1634), 9.76 µM (active). The results for the AC50 in assay [6], in assay [7] and in assay [8] were 5.78 µM (active), 9.32 µM (active) and 9.33 µM (active), respectively.

Take `CCCCCCCCc1ccc(Nc2ccc(CCCCCCCC)cc2)cc1`: the outcome in [1] was “inactive”; in [2] it was “inactive”; in assay [3] it was “inactive”; in [4], “inactive”; in assay [5] it was “inactive”; with Decorin, DCN (gene 1634), “inactive”. Moreover, the outcome in assay [6], in assay [7] and in [8] was inactive.

For `c1ccc(-c2ccccn2)nc1`, the outcome in assay [1] was “inactive”; in assay [2], “inactive”; in assay [3], “inactive”; in [4], “inactive”; in assay [5] it was “inactive”; with Decorin, DCN (gene 1634), “inactive”. Also, the outcome in [6], in assay [7] and in [8] was inactive.

Consider `S=C(NC1CCCCC1)NC1CCCCC1`, for which the AC50 in [1] is 27.6 µM (active). In addition, the outcome was “inactive” in assay [2]; “inactive” in assay [3]; “inactive” in assay [4]; “inactive” in assay [5]; “inactive” with Decorin, DCN (gene 1634); “inactive” in assay [6]. For the same compound, the result in assay [7] and in [8] was inactive.

With `COc1ccc2nc(N)sc2c1`, the outcome in [1] is “inactive”; in assay [2] it was “inactive”; in [3] it was “inactive”; in assay [4], “inactive”; in [5] it was “inactive”; in the assay with Decorin, DCN (gene 1634), “inactive”. The result in [6], in assay [7] and in assay [8] was inactive.

Regarding `C/C=C\C/C=C/CCCCCCCCOC(C)=O`, the concentration at half-maximal activity (AC50) in assay [1] is 31.6 µM (active); in assay [4] it was 20 µM (active). Also, the outcome in [2] is “inactive”; in assay [3], “inactive”; in [5], “inactive”; with Decorin, DCN (gene 1634), “inactive”; in assay [6], “inactive”; in assay [7] it was “inactive”. Moreover, in assay [8], the outcome was inactive.
